# Data taken from ChEMBL document CHEMBL3988442, “University of Dundee, Small-Polar-MMV Screening Library” (2021).
# Hit rate of the full screen: of about 48,000 compounds, about 13,000 (27%) showed an effect of 50% or more. The list shows a part of the results.
# Tested on: Wolbachia pipientis
# Assay: Anti-Wolbachia Cell-Based Screen
# Assay type: functional
# Design: scale not given: in the data most compounds retested in dose-response had high values
# Details: 5 µM
row,SMILES,Percent Effect [%]
1,COc1cccc(Nc2nc(N3CCCC3)nc3c2CNCC3)c1.Cl,154.5
2,COc1ccccc1OCCCc1cc(C#N)ccn1,-8.074
3,Cc1nn(C)c(C)c1CN(C(=O)c1cnc(O)cn1)C(C)C,-5.966
4,CCOC(=O)[C@]12CCCN(Cc3nccs3)C[C@H]1CN(C(C)=O)C2.O=C(O)C(F)(F)F,10.79
5,COc1ccccc1CNC(C)c1cnc2cc(C)nn2c1C (stereo not given),-25.88
6,Cc1nc(N2CCOCC2)nc(C)c1NC(=O)c1ccco1,3.58
7,Cc1cc(N2CCOC(CN)C2)nc(-c2ccccc2)n1 (stereo not given),6.388
8,CCNC(=O)CN1CCN(c2cc(C)nc(-c3ccncc3)n2)CC1,108.7
9,CCC(C#N)NC(=O)CCNC(=O)C(C)(C)C (stereo not given),-9.888
10,CN(C)C1CCN(C(=O)c2cc3c(s2)CCN3C(=O)C2CC2)CC1.O=C(O)C(F)(F)F,-3.085
11,NCc1cnn(-c2ccccc2C(=O)NCc2ccncc2)c1,-9.699
12,CC(C)=CCN1CCN(C(=O)CSc2ccccn2)[C@H]2CS(=O)(=O)C[C@H]21,6.252
13,CO[C@@H]1CC[C@H]2[C@H]1OCCN2Cc1ccc(F)cc1.O=C(O)C(F)(F)F,109.6
14,C=C(C)COc1ccccc1NC(=O)N1CCOCC1CO (stereo not given),6.942
15,COCCNC(=O)c1cc(C2CC2)nc2onc(C3CCNC3)c12 (stereo not given),98.56
16,CN(C)CC1CSCCCN1C(=O)Nc1ccc(C(C)(C)C)cc1 (stereo not given),-13.3
17,CCCN(C)C(=O)c1cc(S(=O)(=O)NCC)ccc1C,-9.376
18,COCc1cnc2n1CCN(C1CCCC1)C2C.O=C(O)C(F)(F)F (stereo not given),11.21
19,COc1cc(NCCNC(=O)c2cscc2C)cc(OC)c1,-3.159
20,O=C1NCC[C@]12CN(Cc1ccoc1)C[C@H]2c1ccccc1,-11.19
21,CC(NC(=O)NCCN1CCCCCC1=O)c1nncn1C (stereo not given),-0.9457
22,CCc1nccc(CN2CCC(CNC(=O)c3occc3C)C2)n1 (stereo not given),-2.673

row,SMILES,Percent Effect [%]
1,CC(Nc1ccn(Cc2ccccn2)n1)C(=O)NC(C)(C)C (stereo not given),22.79
2,Br.Cc1cc(C)nc(NCCC(=O)NCCn2ccnc2C)n1,178
3,Cn1cc(S(=O)(=O)N2CCC(OCCCc3ccccc3)C2)cn1 (stereo not given),-5.129
4,Cc1nonc1CC(=O)N1CCC2(CCCN(C3CCOCC3)C2=O)C1 (stereo not given),111.8
5,NC(=O)c1cc(C2CCCN(C(=O)CCc3ccncc3)C2)n[nH]1 (stereo not given),120
6,CCn1cnnc1C1CCN(C(=O)CCCOc2ccccc2)CC1,6.265
7,C=C(C)COc1ccccc1NC(=O)N1CCOCC(CO)C1 (stereo not given),-7.017
8,CNC(=O)c1ccc(CN2CCN(C3=NCC(C)(C)S3)CC2)cc1,129.2
9,CC(=O)N1CCC(NC(=O)NCCCc2cn[nH]c2C)CC1,-4.714
10,CCn1cc(S(=O)(=O)Nc2cccnc2-n2cccn2)nc1C,-8.927
11,CC(=O)N1CCCC(c2ccnc(Nc3cnccn3)c2)C1 (stereo not given),134
12,COC(=O)CN1CCN(c2cccc(C)c2)CC1,-56.86
13,CCOCC(=O)N1CCC2(CC1)CC(c1ccccc1)CO2 (stereo not given),118.3
14,Cc1cnn(CC2CCCN2Cc2ncc(-c3ccccc3)o2)c1 (stereo not given),-2.575
15,CN(Cc1cnn(C)c1)Cc1nc(CCc2ccccc2)no1,8.219
16,CCn1ncc2c1C(COC)N(C(=O)c1ccsc1)CC2.O=C(O)C(F)(F)F (stereo not given),90.11
17,COCCN1CCC(CN(Cc2ccncc2)C2CCC2)CC1,3.665
18,CN1CCC(Cc2noc(-c3cccc(Oc4ncccn4)c3)n2)CC1,7.717
19,CNC(=O)[C@H]1C[C@H]2OCC[C@H]2N(Cc2cccc3ccccc23)C1.O=C(O)C(F)(F)F,25.43
20,Cc1nn(C)c(C)c1C1CCCN1c1ncnc2c1CCC2 (stereo not given),10.31
21,Cc1nc(C(=O)N2CCc3c(nc(-c4ccncc4)[nH]c3=O)C2)cs1,-11.53
22,CCN1C(=O)CC[C@]12CC[C@@H](NC(=O)c1cc(C)on1)CC2,-41.62

row,SMILES,Percent Effect [%]
1,CCCS(=O)(=O)N1CCCC(c2nc(-c3ccccc3)c[nH]2)C1 (stereo not given),7.84
2,Cc1ccccc1OC1CCN(CC(=O)Nc2c(C)nn(C)c2C)CC1,133
3,Cc1cc(N2CCCC2c2cnccn2)ncn1 (stereo not given),-8.281
4,CC(C)Nc1ncnc2c1CCNCC2,-5.966
5,COc1cccc(CN2CCCCC2Cn2nc(C)nc2C)c1 (stereo not given),129.9
6,COc1ccc(N2CCCC3(C2)CN(c2nncs2)CCO3)cc1 (stereo not given),-4.383
7,Cn1cc(-c2cnc(-c3ccnn3C)nc2)cc1C(=O)N1CCCC1,85.82
8,CN(C)C(=O)c1cc2ncc(C(=O)NC3CC3)cc2n1C,122.1
9,O=C(O)C(F)(F)F.c1nc(COCC2CC2)c2n1CCCN(CC1CC1)C2,-4.563
10,Cc1cc(C)nc(N2CCC(c3ccnc(N(C)C)n3)CC2)n1,86.89
11,CCc1c(C)sc2ncnc(N3CCN(C4CCOCC4)CC3)c12,8.782
12,CCS(=O)(=O)N1CCC2(CC(=O)N(c3cnn(C)c3)C2)C1 (stereo not given),-4.174
13,Cc1ccccc1-n1cnc(Cl)c1CO,94.22
14,Cc1ccc2[nH]nc(C(=O)NCC3CCN(Cc4c[nH]cn4)C3)c2c1 (stereo not given),-10.2
15,Cc1cc(NC(=O)CN2CCN(c3nccs3)C(C)C2)on1 (stereo not given),108.7
16,O=S1(=O)C[C@@H]2[C@H](C1)N(S(=O)(=O)N1CCCC1)CCN2Cc1ccccc1,-24.95
17,O=C(Nc1ccc(F)cc1)C1CNCCN1C(=O)CCc1cccnc1 (stereo not given),-3.468
18,CS(=O)(=O)N[C@@H]1CN(Cc2ccco2)C[C@@H]2CCCO[C@@H]21.O=C(O)C(F)(F)F,1.285
19,O=C1CC2(CCN(Cc3ccoc3)C2)CN1c1ccc2c(c1)OCO2 (stereo not given),2.94
20,CCOCCC(=O)NC1(c2cccc(Br)c2)CC1,2.519
21,COC1COC2(CCN(Cc3ccccc3Cl)CC2)C1.O=C(O)C(F)(F)F (stereo not given),-10.24
